Laboratory results published in PubChem BioAssay AID1347416 (National Center for Advancing Translational Sciences (NCATS), 2020).
Screen size: about 4,100 compounds; about 1,600 (39%) were called active. Another 25% or so got no clear call; they are omitted. Calls follow the shape of the dose curve; as a rule, active = well fitted inhibition curve with a large enough effect; inconclusive = small, poorly fitted or top-dose-only effect; inactive = no such curve, though single readings can be large or run the other way. The list shows a part of the results. Where a call stands in place of a potency, no number is given.

Test: qHTS Validation assay for Inhibitors of Plasmodium falciparum Dd2 growth in vitro; also: nearly all actives have a fitted effect of over 70% in size
Conditions: P. falciparum Dd2 in RBCs, SYBR Green growth, 72 h; series mostly up to 28.7 µM
Outline: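 P. falciparum Dd2-infected red blood cells (2.5% hematocrit, 0.3% parasitemia) grown 72 h at 37 °C under 5% O2 with compounds in a titration, 29 uM to 0.5 nM final. Growth read as SYBR Green-1 fluorescence after ~16 h lysis; artesunate 300 nM as positive control.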
Potency is read from the fitted curve at half-maximal effect.

Row | Compound | Potency
1 | COC(=O)[C@]1(C)CCC[C@@]2(C)C3CC[C@@]4(C)C[C@]3(CCC21)CC(=O)N4Cc1ccc(OC)cc1 (stereo not given in full) | 3.76 µM (active)
2 | O=C(c1ccccc1F)N1CCCC2(C1)NC(=O)N(Cc1cccc(Cl)c1)C2=O (stereo not given) | inactive
3 | O=C1CC(c2ccccc2)N(Cc2ccncc2)CCCN(C(=O)Nc2ccccc2F)CCN1 (stereo not given) | 1.68 µM (active)
4 | Cc1ccccc1C(=O)N1CCC(c2nn(-c3ccc(Cl)cc3)c(=O)[nH]2)CC1 | inactive
5 | CC(C)c1ccccc1NC(=O)C(Cc1c[nH]c2ccccc12)NC(=O)OC(C)(C)C (stereo not given) | inactive
6 | COC(=O)c1c(NC(=O)/C(C#N)=C/c2ccccc2)sc2c1C(C(=O)OC)CC2 (stereo not given) | inactive
7 | CCC(=O)C1=C(c2cccc([N+](=O)[O-])c2)N(C(=O)CC)n2c(nnc2-c2ccccc2)S1 | 5.31 µM (active)
8 | O=[N+]([O-])c1ccc(N2CCN(C(=S)NC3CCCCC3)CC2)cc1 | 1.88 µM (active)
9 | CCN1c2cc(C(=O)Nc3ccc4c(c3)CCC4)ccc2C(=O)N2CCCCC21 (stereo not given) | inactive
10 | Oc1ccccc1CN1CC(CNc2cccnc2)C2(C1)CN(c1ccccc1)C2 (stereo not given) | 10.9 µM (active)
11 | COc1ccc(S(=O)(=O)N(C)C)cc1NC(C)C(=O)Nc1cccc(C#N)c1 (stereo not given) | 6.68 µM (active)
12 | Cn1cc(-c2cccc(CO)c2)c2nc(COc3ccc(Cl)cc3)cn2c1=O | inactive
13 | CCN(CC(O)c1cccc(O)c1)C(=O)C12CC3CC(CC(C3)C1)C2 (stereo not given) | 4.73 µM (active)
14 | COc1cccc(CC(=O)N2CCCn3nc(C)c(-c4ccccc4OCc4ccccc4)c32)c1 | 9.44 µM (active)
15 | COc1cc(-c2ccnc3nc(Cc4ccc(F)cc4)nn23)cc(OC)c1OC | inactive
16 | CC(=O)NCCc1ncc(C)n1C1CCC1 | inactive
17 | CN(CC1CCOCC1)C(=O)c1cccc(Cl)c1 | inactive
18 | CCOc1ccccc1NC(=O)Nc1ccc2nc(N3CCN(C)CC3)cc(C)c2c1 | 1.33 µM (active)
19 | O=C(CSc1ncn[nH]1)Nc1ccnc2ccccc12 | inactive
20 | CC(C)c1nc2c(c(-c3ccc(O)cc3)n1)CCN(Cc1ccc(OC(F)(F)F)cc1)CC2 | 2.99 µM (active)
21 | COc1ccc(-c2nc(C3CC3)nc3c2CCN(Cc2cccnc2)CC3)cc1 | 13.3 µM (active)
22 | Cc1nccn1CC(O)Cn1c2ccccc2c2ccccc21 (stereo not given) | 8.41 µM (active)
23 | O=C(c1ccco1)N1CCCN(c2cc(-c3ccc(Br)cc3)[nH]n2)CC1 | inactive

Row | Compound | Potency
24 | COc1ccc(/C=C/C(=O)Nc2ccc3nc4c(c(Nc5ccccc5OC)c3c2)CCCC4)cc1 | 3.35 µM (active)
25 | Oc1ccccc1CN1CCCC(N2CCN(c3cccc(C(F)(F)F)c3)CC2)C1 (stereo not given) | 1.33 µM (active)
26 | Cc1ccc(C(=O)NCCc2noc(C3CC3)n2)cc1C | inactive
27 | COc1ccccc1-c1nnc(C2CCN(C(=O)c3ccc(Cl)cc3)CC2)o1 | inactive
28 | Cc1ccc(N(Cc2cccs2)C(=O)C(C)Oc2ccc(Cl)c(C)c2)cc1 (stereo not given) | 7.5 µM (active)
29 | COc1cc(NC(=O)Cn2ncc3c(=O)oc4ccccc4c32)cc(OC)c1OC | 2.66 µM (active)
30 | CC(C)C[C@@H]1N[C@H](C(=O)NC(C)C)Cc2cn(Cc3ccncc3)c3cccc1c23 | 17.2 µM (active)
31 | Cc1ccc(C)c(-c2cc3c(=O)n(CCNC(=O)c4cccc(F)c4)ccn3n2)c1 | inactive
32 | CN1N=C(C(=O)N2CCc3c([nH]c4ccccc34)C2c2ccccc2Cl)CCC1=O (stereo not given) | 5.31 µM (active)
33 | COCc1nc(-c2ccc(OC3CN(S(=O)(=O)c4ccccc4C)C3)cc2)no1 | inactive
34 | CC(C)NC(=O)N1CCN(S(=O)(=O)c2ccccc2)[C@@H](C(=O)N[C@H](Cc2c[nH]c3ccccc23)C(N)=O)C1 | inactive
35 | COCc1ccc2c(c1)c(OC(C)(C)C(=O)NCC1CCOCC1)nn2Cc1cccnc1 | inactive
36 | O=C(NCCCN1CCCC1)c1ccc2c(c1)N(S(=O)(=O)c1ccccc1F)CC2 | 9.44 µM (active)
37 | O=C(c1ccsc1)N1CC(n2cc(-c3ccccc3)nn2)C1 | inactive
38 | CC1CCC2(CC1)NC(=O)N(CC(=O)Nc1ccc(Cl)cc1)C2=O (stereo not given) | inactive
39 | CN(C)c1ccc(NC(=O)Oc2ccccc2)cc1 | inactive
40 | CCOc1ccccc1CN1CCCN(Cc2ccncc2)C(c2ccccc2)CC(=O)NCC1 (stereo not given) | 6.68 µM (active)
41 | CCn1nccc1C(=O)N1CCCC(n2cc(-c3nc(-c4ccccc4)no3)nn2)C1 (stereo not given) | inactive
42 | CCn1ncc(Cl)c1C(=O)Nc1ccncc1 | inactive
43 | O=C(c1ccccc1)N1CCC(N(Cc2cccnc2)C2CCOCC2)CC1 | inactive
44 | COc1cc(C2CC(=O)N(Cc3ccc(F)cc3)c3ccccc3S2)cc(OC)c1OC (stereo not given) | 2.11 µM (active)
45 | Cc1noc(C)c1CSc1nc2sc3c(c2c(=O)n1C)CCCC3 | 8.41 µM (active)
46 | COCC(=O)NC[C@H]1CCN(Cc2ccc(Cl)cc2)C[C@H]1N(C)C | inactive

Row | Compound | Potency
47 | Cc1nn(-c2cccc(Br)c2)c(C)c1[C@@H]1C=C[C@@H](NC(=O)c2cccs2)C1 | inactive
48 | CCCc1cc(=O)oc2cc(C)cc(OCC(=O)Nc3ccccn3)c12 | 2.11 µM (active)
49 | CN(C)c1ccc(CN2CCC3(CC2)COc2ccccc2C(=O)N3)cc1 | 2.66 µM (active)
50 | Cc1ccc(C(=O)Nc2sc3c(c2C(=O)O)CCCCC3)o1 | inactive
51 | Cc1cc(-c2ccc(S(=O)(=O)Nc3cc(Cl)ccc3C)s2)on1 | inactive
52 | COc1ccc(-c2cc3c(=O)n(CCNC(=O)c4ccc(OC)nc4)ccn3n2)cc1 | inactive
53 | COC(=O)c1c(NC(=O)/C(C#N)=C/c2ccc(OC)cc2)sc2c1CCC2 | inactive
54 | CCOc1ccc(NC(=O)c2cc3ccccc3cc2O)cc1 | 5.31 µM (active)
55 | Cc1ccc(-c2nc(C)c(C(=O)O)s2)cc1 | inactive
56 | COC(=O)c1cnn(-c2ccc(C(=O)Nc3ccc(OC(F)(F)F)cc3)cc2)c1N | 4.73 µM (active)
57 | CCNc1nc(NC(C)CC)nc(ON=C(C)C)n1 (stereo not given) | 8.41 µM (active)
58 | CCN(CC)CCCC(C)Nc1cc(/C=C/c2ccccc2Cl)nc2cc(Cl)ccc12 (stereo not given) | 0.842 µM (active)
59 | CNC(=O)[C@@H]1C[C@H](Oc2cccnc2)CN1S(=O)(=O)c1ccc2c(c1)CCC2 | inactive
60 | CNC(=O)c1ccsc1NC(=O)CCS(=O)(=O)c1ccccc1 | inactive
61 | COc1cccc(CN2CCC3(CC2)OC(=O)N(Cc2ccccc2)C3(C)c2ccccc2)c1 (stereo not given) | 15 µM (active)
62 | O=C1Nc2ccccc2CN(CC2CC2)C12CCNCC2 | inactive
63 | CCn1cc(CN2CC(Oc3ccc(-c4noc(-c5ccncc5)n4)cc3)C2)cn1 | 13.3 µM (active)
64 | Cc1cccc(Nc2nc(NCc3ccco3)c3ccccc3n2)c1 | 4.73 µM (active)
65 | CCc1noc(-c2ccn3c(CNC(=O)Cc4cccc(F)c4)nnc3c2)n1 | inactive
66 | Cc1ccc(-n2nc3c(c2NC(=O)C(C)C)CS(=O)(=O)C3)c(C)c1 | inactive
67 | COc1ccc(/C=N/Nc2cc(C)nc3ccccc23)cc1 | 2.11 µM (active)
68 | CCOc1ccccc1C1NC(=O)N(CC(=O)Nc2ccc(OC)cc2)C2=C1C(=O)OC2 (stereo not given) | inactive
69 | COc1ccc(Cl)cc1NC(=O)c1sc(-n2nc(C)c(Cc3ccccc3)c2C)nc1C | inactive

Row | Compound | Potency
70 | CCOC(=O)c1sc(NC(=O)C(C)Sc2nc(-c3ccccc3)cc(C(F)(F)F)n2)c(C(=O)OC)c1C (stereo not given) | 2.37 µM (active)
71 | COc1cc(-c2nc(-c3c(C)noc3C)cc3c2cc(C)n3CCN(C)C)ccn1 | 17.2 µM (active)
72 | CCOc1ccccc1CN1CCC2(CCN(C(=O)OC)CC2)Oc2ccccc21 | inactive
73 | CC1CCCCN1Cc1c(O)ccc2c(=O)c(-c3nc4ccccc4s3)c(N)oc12 (stereo not given) | 1.06 µM (active)
74 | Cc1ccc2oc(=O)c3cnn(CC(=O)Nc4cccc(C(F)(F)F)c4)c3c2c1 | 2.66 µM (active)
75 | CCN1CCCC(c2nc3ccc(F)cc3c(=O)[nH]2)C1 (stereo not given) | inactive
76 | Cc1ccc(Cl)cc1N1CCN(C(=O)c2ccc3c(Cl)c4c(nc3c2)CCCC4)CC1 | inactive
77 | COc1ccc(-c2cnc3[nH]cc(CC(=O)NCc4cccnc4)c3c2)cc1OC | 1.53 µM (active)
78 | O=C(Nc1ccc2c(N3CCCC3)ncnc2c1)c1cccc(F)c1 | 4.73 µM (active)
79 | CCn1ncc(Br)c1C(=O)Nc1sc2c(c1C(N)=O)CCC2 | inactive
80 | O=C(Cc1ccc(O)cc1)N1CC(CNc2ccccc2)C2(C1)CN(c1ccccc1)C2 (stereo not given) | 0.243 µM (active)
81 | Cc1cc(C)cc(C(=O)Nc2ccc3c(N4CCCC4)ncnc3c2)c1 | 2.37 µM (active)
82 | NC(=O)c1cccc(-c2ncc3c(n2)OCCN(Cc2ccc(F)cc2F)C3=O)c1 | inactive
83 | CCN(CC)CCCNC(=O)c1ccc2c(c1)N(Cc1c(F)cccc1Cl)C(=O)c1ccccc1S2 | 0.944 µM (active)
84 | CCCCN(C(=O)c1cccc(S(=O)(=O)N(C)c2ccc(C)cc2)c1)c1c(N)n(CCCC)c(=O)[nH]c1=O | 5.31 µM (active)
85 | O=C(CN1CCN(S(=O)(=O)N2CCCC2)CC1)NCc1ccccc1F | inactive
86 | O=C1NC2(CCN(C(=O)c3cccnc3)CC2)Oc2ccccc21 | inactive
87 | CCN(CC)c1cc(C)c2cc(NC(=O)c3ccc(Br)o3)ccc2n1 | 6.68 µM (active)
88 | Cc1ncoc1C(=O)N1CCCCCC1c1nnc(-c2ccccc2)o1 (stereo not given) | inactive
89 | Cc1ccc(CSCc2ccc(C(=O)NC3CC3)o2)cc1 | 2.66 µM (active)
90 | Cc1nc(N2CCC(C)CC2)c2c(C)c(C(=O)Nc3ccc(C(F)(F)F)cc3)sc2n1 | 7.5 µM (active)
